Shown are actives, neighbours in structure and some others; about 9.9% of the full set was active somewhere.
KB-V1 cytotox: kills drug-selected multidrug resistant KB-V1 cells. KB-V1 MDR cells viability, CellTiter-Glo, 72 h. Potency, µM (top dose mostly 46.1 µM), most hits filed as cytotoxic. 400,000 compounds, 3.4% hits; also: potency is read from the fitted curve at half-maximal effect; % is scaled to controls: 0 for no effect and ±100 for the full control effect; nearly all actives have a fitted effect of over 60% in size
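Cytotoxicity via CellTiter-Glo luminescence after 72 h compound exposure at 37 degrees C. Cells: drug-selected KB-V1 line, DMEM phenol-red free plus 10% FBS. Compounds tested at multiple concentrations; normalized data fitted to concentration-effect curves.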
SW480 rereplic: induces DNA re-replication in SW480 colon adenocarcinoma cells | SW480 DNA re-replication, Hoechst DNA content imaging, 48 h | Potency, µM (doses to about 46.1 µM), for the others: at the top dose re-replication activation, actives largely listed as activators | 340,000 compounds, 1.8% hits; also: potency is read from the fitted curve at half-maximal effect; % of control where 0% means no effect; nearly all actives have a fitted effect of over 55% in size
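Quantitative HTS format with DMSO vehicle controls; 48 hr drug incubation at 37 C, then 40 min Hoechst staining and scanning imager measurement at 405 nm excitation.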
IL1B secr inh: inflammasome signaling inhibition, IL-1 beta readout; THP-1 LPS/ATP IL-1B secretion, AlphaLISA, 16 h; hits give low values; activity change, % at 57.5 µM; 360,000 compounds, 4.7% hits; in the data active = activity change below about -50%; inconclusive = mostly about -30% to -49%; also: % is scaled to controls: 0 for no effect and ±100 for the full control effect
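THP-1 cells pretreated 1 hr with compounds (up to 57.5 uM final), then stimulated with LPS (250 ng/mL final) plus ATP (1.25 mM final); secreted IL-1B measured by AlphaLISA after 16 hr, decreased signal indicating inhibition.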
KB-3-1 tox: KB-3-1 parental cell cytotoxicity; KB-3-1 viability, CellTiter-Glo ATP luminescence, 72 h; Potency, µM (series often up to 46.1 µM), actives largely listed as cytotoxic; 400,000 compounds, 1.4% hits; AID 1347075; also: potency is read from the fitted curve at half-maximal effect; % is scaled to controls: 0 for no effect and ±100 for the full control effect; nearly all actives have a fitted effect of over 60% in size
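Using CellTiter-Glo luminescence, growth of non-resistant KB-3-1 adenocarcinoma cells is assessed 72 h after pin-tool compound addition at 37 °C. Normalized responses across the concentration series yield fitted curves.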
MCF10A rereplic: DNA re-replication induction in MCF 10a cells. 350,000 compounds, 2.9% hits. AID 624296. Potency, µM (doses to about 46.1 µM), for the others: at the top dose activity, positive = re-replication, usual class: activators. MCF 10A DNA re-replication, Hoechst nuclear intensity, 48 h; also: potency is read from the fitted curve at half-maximal effect; % of control where 0% means no effect; nearly all actives have a fitted effect of over 50% in size
Numbers without * were called inactive; i = inactive; ? = inconclusive; · = no result shown; ! = not confirmed by another sample; [ ] = remark or other dose. Unless noted, calls follow the shape of the dose curve; as a rule, active = well fitted curve in the direction sought with a large enough effect; inconclusive = small, poorly fitted or top-dose-only effect, or another doubt; inactive = no such curve, though single readings can be large; an effect the other way counts as inactive or inconclusive.

SMILES | KB-V1 cytotox | SW480 rereplic | IL1B secr inh | KB-3-1 tox | MCF10A rereplic
CSCCC(c1nnnn1Cc1ccccc1)N1CCC(n2c(=O)[nH]c3ccccc32)CC1 (stereo not given) | 10µM* | · | -22 | i | ·
COc1ccc(NC(=O)c2cn(CCC#N)nc2-c2ccc(OC)c(OC)c2)cc1 | i | -43% | 7 | i | 6.5µM*
COc1cccc(NC(=O)c2cccn(Cc3ccccc3C)c2=O)c1 | i | · | · | ? | ·
C[C@]12CCC3=C4CCC(=O)C=C4CC[C@H]3C1CC[C@@H]2O (stereo not given in full) | 3.7µM* | -10% | 22 | 10µM* | 15%
COc1ccc(Cn2c(N)c(C(=O)NCc3ccco3)c3nc4ccccc4nc32)cc1OC | 21µM* | 0.52µM* | ? | ? | ?
C=C1C(=O)O[C@@H]2C[C@@H](C)[C@@H]3C=CC(=O)[C@@]3(C)[C@@H](OC(=O)CC(=O)O[C@H]3[C@@H]4C(=C)C(=O)O[C@@H]4C[C@@H](C)[C@@H]4C=CC(=O)[C@]43C)[C@H]12 | i | ? | 0 | i | ?
O=C(Nc1ccc(C(F)(F)F)cc1)OC1CN2CCC1CC2 (stereo not given) | i | 23% | -13 | i | ?
CCOP(=O)(OCC)c1nc(-c2cccc3ccccc23)oc1NCCc1ccc(OC)cc1 | 5.2µM* | 21µM* | -55* | ? | 10µM*
c1ccc(-c2ccc(CN3Cc4ccccc4-n4nncc4C3)cc2)cc1 | ? | · | 49 | ? | ·
CCCCCn1c(=O)c(C(=O)Nc2cc(C)ccn2)c(O)c2ccccc21 | ? | -6% | 3 | i | 12%
CCOc1cc2c(cc1OCC)-n1cccc1C(c1ccc(OC)cc1)NC2 (stereo not given) | i | ? | -63* | i | ?
COc1cc2c(cc1O)CC1c3c(cc(O)c(OC)c3-2)CCN1C (stereo not given) | i | -6% | ? | i | 2%
CN(C(=O)Oc1ccc(Cl)c2cccnc12)c1ccccc1 | 18µM* | 5% | -9 | i | 9%
COc1ccc([C@H]2CC(=O)C=C(c3ccc4c5c(cccc35)CC4)C2)cc1 | i | 0% | -7 | i | ?
O=C(Oc1c(Br)cc(Br)c2cccnc12)N1CCCCC1 | i | -2% | -3 | i | ?
Cc1ccc(CNCCc2ccccc2F)cc1 | i | -1% | -72* | i | ?
Cc1cc(N2CCNCC2)nc2ccccc12 | i | 8% | -63* | i | ?
O=C1NC(=O)N(c2ccc3c(c2)OCO3)C(=O)/C1=C/c1cccs1 | i | ? | -104* | ? | 64%
COc1cc(C(=O)NCCCCCC(=O)O)cc(OC)c1OC | i | 2% | -9 | i | ?
Cn1c(O)c(C2=NN(C(=O)CCl)C(c3ccccc3)C2)c(=O)n(C)c1=O (stereo not given) | i | -9% | 3 | i | 4%
Cc1cc(OCC(=O)N2CCN(CCc3ccncc3)CC2)cc(C)c1Cl | i | · | · | i | ·
C[C@@H]1O[C@H](O[C@@H]2C=C3CC[C@H]4[C@@H](CC[C@]5(C)[C@@H](c6ccc(=O)oc6)CC[C@]45O)[C@@]3(C)CC2)[C@@H](O)[C@H](O)[C@@H]1O | · | ? | · | · | -3%[20.6 µM]
OCc1cccc[n+]1CCc1ccccc1 | i | -118% | 27 | i | -1%
COC(=O)C1=C(c2ccc(F)cc2OCc2ccccc2)C[C@@H]2CC[C@H]1N2C(=O)N1CCC(O)(c2ccc(Cl)cc2)CC1 | ? | 26% | -53* | ? | -35%
O=C1NC(=O)N(c2ccc3c(c2)OCO3)C(=O)/C1=C/c1ccsc1 | i | 44% | 7 | i | ?
SMILES | KB-V1 cytotox | SW480 rereplic | IL1B secr inh | KB-3-1 tox | MCF10A rereplic
COc1ccc(C(c2nnnn2Cc2ccccc2)N2CCC(n3c(=O)[nH]c4ccccc43)CC2)cc1 (stereo not given) | ? | · | -1 | ? | ·
O=C(O)c1cccc2nc3ccccc3nc12 | i | 8.2µM* | 15 | i | 0%
CCOP(=O)(OCC)c1nc(-c2cccc3ccccc23)oc1N1CCOCC1 | ? | 13% | -73* | i | ?
O=C1NC(=O)C2(CCCc3ccc(N(CCCl)CCCl)cc32)N1 (stereo not given) | i | 16µM* | -6 | i | 18µM*
O=C1NC(=O)C(C2CCOC2=O)N1 (stereo not given) | i | · | 6 | i | ·
Cc1ccccc1Cn1cccc(C(=O)Nc2cc(Cl)ccc2C#N)c1=O | ? | · | · | i | ·
CCOP(=O)(OCC)c1nc(-c2ccc(F)cc2)oc1NCc1ccccc1 | i | -18% | -54* | i | 4.1µM*
Cc1ccc(OCC(=O)N2CCN(C3CCC(c4ccccc4)CC3)CC2)cc1 (stereo not given) | ? | -2% | -8 | i | 13µM*
CCOc1cc2c(cc1OCC)-n1cccc1C(c1ccccc1O)NC2 (stereo not given) | ? | -20% | -4 | i | 7%
C=C1[C@@H](C)[C@H]2[C@H](Cc3ccccc3)NC(=O)[C@]23OC(=O)/C=C/[C@H](O)CCC[C@@H](C)C/C=C/[C@H]3[C@@H]1O | ? | 5.8µM* | 35 | i | ?
O=C(COc1ccc2ccccc2c1)N1CCN(Cc2c[nH]c3ccccc23)CC1 | ? | ? | -23 | ? | ?
COc1ccccc1CN1CCCC(C(=O)c2ccccc2OC)C1 (stereo not given) | i | 2% | -11 | i | 0%
CN(C)c1ccccc1 | i | · | 5 | i | ·
Cc1ccccc1OCC(=O)N1CCN(CCc2ccccn2)CC1 | i | · | · | ? | ·
COc1ccc(-c2ccc3c(c2)CN(C(=O)NC2CCCCC2)Cc2cnnn2-3)cc1 | i | · | -53* | i | ·
C=CCc1ccc(O)c(OC)c1 | · | -9% | · | · | 2%
COc1ccc(-c2c3c(nc4sc5c(Cl)nc(C)nc5c24)CCC3)cc1 | ? | -2% | 6 | 7.3µM* | ?
O=Cc1ccccc1 | i | · | · | i | ·
Cc1ccc(CN2C3CCCC2CC(NC(=O)c2ccc(C)cc2)C3)cc1 (stereo not given) | i | -1% | -12 | i | ?
COC(=O)C1=C(c2ccccc2OCc2ccccc2)C[C@@H]2CC[C@H]1N2C(=O)NCc1ccc(F)cc1 | 18µM* | ? | ? | 21µM* | 25%
Oc1ccc(O)c2c1C1(Cl)C(Cl)=C(Cl)C2(Cl)C1(Cl)Cl | i | ? | -61* | i | 16µM*
